# Test results published in PubChem BioAssay (NCATS).
# Where “and” joins values, the source holds several entries; their conditions need not be identical. Identical values can stand only once. Inconclusive results are not listed. Calls of active or inactive are those of the source. Unless noted, calls follow the shape of the dose curve; as a rule, active = well fitted curve in the direction sought with a large enough effect; inconclusive = small, poorly fitted or top-dose-only effect, or another doubt; inactive = no such curve, though single readings can be large; an effect the other way counts as inactive or inconclusive.
# What was measured:
# [1] = Confirmation and Secondary Assay for Modulators of Hemoglobin Beta Chain Splicing at IVS2 654 locus (AID 910);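 also: HeLa cells stably carrying EGFP split by mutant beta-globin IVS2-654 intron; % of control where 0% means no effect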
# Method in brief: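 HeLa cells stably expressing EGFP interrupted by β-globin IVS2-654 intron, seeded overnight in Opti-MEM/2% FCS, then treated 2 days at 37 °C. Restored splicing read as total peak GFP intensity per well by laser scanning cytometry (488 nm excitation, 500–520 nm emission); 500 nM antisense PNA as control.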
# [2] = Confirmation and Secondary Assay for Modulators of Hemoglobin Beta Chain Splicing at IVS2 705 locus (AID 930);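 also: HeLa cells stably expressing the EGFP-705 splicing reporter; GFP fluorescence per well restored by corrected splicing of the IVS2-705 intron in EGFP; % of control where 0% means no effect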
# Method in brief: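 Assay measures total GFP intensity per well in HeLa EGFP-705 cells after 2 days with compound; mis-splicing normally truncates EGFP, so fluorescence indicates corrected splicing.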
# [3] = qHTS Assay for Lipid Storage Modulators (AID 1519; calls by dose curve; as to activity change, negative = inhibition: % is scaled to controls: 0 for no effect and ±100 for the full control effect); conditions: Drosophila S3 cells, BODIPY lipid droplet/cell ratio, laser cytometry, cells loaded with oleic acid; for activity change, negative = inhibition: at 57.5 µM (top of the series)
# Method in brief: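 Cells seeded at 5,000 per well were treated with compounds over a concentration series and loaded with oleic acid (400 uM, as added). Lipid droplet fluorescence (488 nm excitation, 500-530 nm channel) was read by laser-scanning cytometry and normalized to 20 uM Triacsin C.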
# [4] = molecular target: Ubiquitin carboxyl-terminal hydrolase 1 (Homo sapiens) (UniProt O94782); experiment: Inhibitors of USP1/UAF1: Pilot qHTS (AID 504865);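 also: rhodamine fluorescence freed from ubiquitin-rhodamine substrate followed over time; top concentration of the series differs between compounds; % is scaled to controls: 0 for no effect and ±100 for the full control effect; nearly all actives have a fitted effect of over 35% in size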
# Method in brief: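 Deubiquitinase activity followed as kinetic rhodamine fluorescence release from 150 nM Ub-Rho. 1 nM USP1/UAF1 with compound, after 15 min room-temperature preincubation, in HEPES pH 7.8 buffer containing TCEP, EDTA, BSA and Tween-20.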
# [5] = molecular target: Cytochrome P450 3A4 (Homo sapiens) (UniProt P08684); experiment: qHTS Assay for Inhibitors and Substrates of Cytochrome P450 3A4 (AID 884); also: nearly all actives have a fitted effect of over 50% in size; also: potency is read from the fitted curve at half-maximal effect; as to activity change, negative = inhibition: % is scaled to controls: 0 for no effect and ±100 for the full control effect
# Method in brief: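 Luminescent readout of luciferin produced by CYP3A4 (20 nM) dealkylation of Luciferin-PPXE, 25 uM (its KM). NADPH-driven reaction ran 60 min at RT after 10 min compound preincubation; data scaled to 57 uM ketoconazole as 100% inhibition.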
# [6] = molecular target: Bile acid receptor (Homo sapiens) (UniProt Q96RI1); experiment: qHTS assay for small molecule agonists of farnesoid X receptor signaling (AID 588527; calls by dose curve;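 also: 0% = vehicle basal and 100% = reference agonist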); conditions: HEK293T FXR-UAS-bla, beta-lactamase ratio, 16 h; stronger effect = higher value
# Method in brief: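 Read-out: beta-lactamase reporter fluorescence with CCF4 substrate in GeneBLAzer FXR-UAS-bla HEK293T cells, after 16 h compound exposure at 37 C. Response scaled between DMSO basal (0%) and chenodeoxycholic acid at 100 uM (100%).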
# [7] = qHTS assay for small molecule antagonists of retinoid X receptor alpha signaling (AID 588546; active = well fitted inhibition curve with a large enough effect in the signal ratio, with a control signal flat, not every such curve was filed as active; the % refers to the signal ratio; also: potency is read from the fitted curve at half-maximal effect;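 as to max response: cells stimulated with 9-cis-retinoic acid as agonist; % is scaled to controls: 0 for no effect and ±100 for the full control effect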); conditions: HEK293T RXRa-UAS-bla, beta-lactamase ratio, antagonist mode; measured here: W530 green channel, cytotoxicity proxy
# Method in brief: (§1)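 Beta-lactamase reporter inhibition, read as CCF4 fluorescence ratio (ex 405, em 460/530 nm) after 2 h at RT. HEK293T UAS-bla cells, 2500/well, were stimulated with 9-cis-RA at 500 or 100 nM final alongside test compound for 18 h at 37 C.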
# [8] = molecular target: Retinoic acid receptor RXR-alpha (Homo sapiens) (UniProt P19793); experiment: as above; conditions: HEK293T RXRa-UAS-bla, beta-lactamase ratio, antagonist mode
# Method in brief: as §1
# [9] = qHTS assay for small molecule activators of the p53 signaling pathway (AID 651743; active = well fitted activation curve with a large enough effect in the signal ratio, not every such curve was filed as active; the % refers to the signal ratio; also: potency is read from the fitted curve at half-maximal effect); conditions: HCT-116 p53RE-bla, beta-lactamase FRET ratio, 16 h; activation: stronger effect = higher value
# Method in brief: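 Following 16 hours of compound exposure at 37 C, HCT-116 cells bearing the p53RE-bla reporter were loaded with LiveBLAzer B/G FRET substrate for 2 hours at room temperature and fluorescence intensity was recorded.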
# [10] = qHTS assay for small molecule activators of the nuclear factor-kappa B (NF-kB) signaling pathway (AID 651749; active = well fitted activation curve with a large enough effect in the signal ratio; the % refers to the signal ratio; also: % of control where 0% means no effect); conditions: NF-kB-bla ME-180 cells, beta-lactamase FRET ratio, 16 h; activation: stronger effect = higher value
# Method in brief: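 In this qHTS format, compounds acting as activators increase NF-kB-driven beta-lactamase in ME-180 cells, measured as disrupted FRET after 16 hr exposure at 37C and 5% CO2.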
# [11] = qHTS assay for environmental chemicals that activate the Aryl hydrocarbon Receptor (AhR) signaling pathway (AID 651777); conditions: 1A2-DRE human hepatoma cells, luciferase, 24 h; activation: stronger effect = higher value; also: % of control where 0% means no effect; nearly all actives have a fitted effect of over 15% in size
# Method in brief: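 Stable CYP1A2 promoter/DRE-luciferase human hepatoma line treated 24 hr; One-Glo luminescence, 30 min RT.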
# [12] = molecular target: Peroxisome proliferator-activated receptor alpha (Homo sapiens) (UniProt Q07869); experiment: qHTS assay for small molecule agonists of the peroxisome proliferator-activated receptor alpha (PPARalpha) signaling pathway (AID 651778); conditions: PathHunter PPARalpha complementation, chemiluminescence, 6 h; stronger effect = higher value; also: % of control where 0% means no effect
# Method in brief: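 Enzyme-fragment complementation assay in which ligand-bound PPARalpha translocates and forms an active enzyme that generates chemiluminescence. Cells were plated overnight, exposed to compound for 6 hr at 37 C, and then given detection reagent for 60 min at room temperature.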
# [13] = qHTS assay for small molecule agonists of the antioxidant response element (ARE) signaling pathway measured by Nrf2-dependant transcriptional activity (AID 720636; active = well fitted curve in the direction sought with a large enough effect in the repeat runs; an effect the other way counts as inactive or inconclusive;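 also: HepG2 cells with an ARE-driven luciferase reporter; % of control where 0% means no effect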)
# Method in brief: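 Reporter gene assay, HepG2 ARE-luc: 16 hr compound, 37 C, 5% CO2; read-out luciferase luminescence.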
# [14] = molecular target: DNA dC->dU-editing enzyme APOBEC-3G (Homo sapiens) (UniProt Q9HC16); experiment: qHTS for inhibitors of Vif-A3G interactions: Validation (AID 588379); also: 0% is about no effect
# Method in brief: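 Yellow fluorescence (Ex 488, Em 500-530) of Vif-coexpressing HeLa A3G-eYFP cells, scanned by Acumen cytometer, reports blocked A3G degradation. Cells plated at 700/well overnight at 37 deg C before compound addition, then a further overnight compound incubation at 37 deg C.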
# [15] = molecular target: Cytochrome P450 3A4 (Homo sapiens) (UniProt P08684); experiment: qHTS Assay for Activators of Cytochrome P450 3A4 (AID 885); also: nearly all actives have a fitted effect of over 65% in size
# Method in brief: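 Activators are scored by enhanced luminescence from CYP3A4 conversion of luciferin-PPXE (25uM, equal to KM) to luciferin, after 60 min at RT with an NADPH-regenerating system.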
# [16] = measured here: cell count channel max response
# [17] = measured here: lipid channel max response
# Chain of DNA dC->dU-editing enzyme APOBEC-3G (Homo sapiens) (Q9HC16 whole entry, looked up): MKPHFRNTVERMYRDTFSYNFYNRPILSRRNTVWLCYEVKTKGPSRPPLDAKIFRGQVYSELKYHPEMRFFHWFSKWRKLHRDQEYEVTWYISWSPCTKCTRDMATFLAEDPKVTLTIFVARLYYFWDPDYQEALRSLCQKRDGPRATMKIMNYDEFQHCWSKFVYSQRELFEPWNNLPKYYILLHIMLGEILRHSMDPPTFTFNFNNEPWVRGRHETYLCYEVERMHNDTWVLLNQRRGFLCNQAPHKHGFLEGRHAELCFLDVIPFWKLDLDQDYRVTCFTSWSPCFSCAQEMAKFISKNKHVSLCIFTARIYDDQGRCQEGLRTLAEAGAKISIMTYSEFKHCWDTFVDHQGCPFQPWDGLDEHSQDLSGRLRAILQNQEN
# Chain of Ubiquitin carboxyl-terminal hydrolase 1 (Homo sapiens) (O94782 whole entry, looked up): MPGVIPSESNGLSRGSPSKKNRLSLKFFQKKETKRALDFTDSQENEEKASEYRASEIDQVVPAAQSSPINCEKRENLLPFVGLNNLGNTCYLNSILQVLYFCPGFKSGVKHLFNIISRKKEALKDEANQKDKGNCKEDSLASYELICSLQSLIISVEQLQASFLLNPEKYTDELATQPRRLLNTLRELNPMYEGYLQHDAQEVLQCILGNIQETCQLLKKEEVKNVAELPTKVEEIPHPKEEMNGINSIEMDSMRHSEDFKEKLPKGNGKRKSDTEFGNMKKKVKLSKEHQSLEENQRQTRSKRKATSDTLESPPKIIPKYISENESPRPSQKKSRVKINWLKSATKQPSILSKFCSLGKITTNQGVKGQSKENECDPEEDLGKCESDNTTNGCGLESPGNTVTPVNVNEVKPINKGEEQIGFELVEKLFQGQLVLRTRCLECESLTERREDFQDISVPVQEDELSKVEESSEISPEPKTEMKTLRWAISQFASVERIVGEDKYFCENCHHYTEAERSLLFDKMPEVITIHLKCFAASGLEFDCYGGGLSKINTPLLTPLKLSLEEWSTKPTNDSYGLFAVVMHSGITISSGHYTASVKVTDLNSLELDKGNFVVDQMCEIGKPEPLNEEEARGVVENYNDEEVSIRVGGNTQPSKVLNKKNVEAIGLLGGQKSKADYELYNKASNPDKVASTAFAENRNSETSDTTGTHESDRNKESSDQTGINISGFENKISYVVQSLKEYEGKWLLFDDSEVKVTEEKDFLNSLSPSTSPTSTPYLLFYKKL
# Chain of Cytochrome P450 3A4 (Homo sapiens) (P08684 whole entry, looked up): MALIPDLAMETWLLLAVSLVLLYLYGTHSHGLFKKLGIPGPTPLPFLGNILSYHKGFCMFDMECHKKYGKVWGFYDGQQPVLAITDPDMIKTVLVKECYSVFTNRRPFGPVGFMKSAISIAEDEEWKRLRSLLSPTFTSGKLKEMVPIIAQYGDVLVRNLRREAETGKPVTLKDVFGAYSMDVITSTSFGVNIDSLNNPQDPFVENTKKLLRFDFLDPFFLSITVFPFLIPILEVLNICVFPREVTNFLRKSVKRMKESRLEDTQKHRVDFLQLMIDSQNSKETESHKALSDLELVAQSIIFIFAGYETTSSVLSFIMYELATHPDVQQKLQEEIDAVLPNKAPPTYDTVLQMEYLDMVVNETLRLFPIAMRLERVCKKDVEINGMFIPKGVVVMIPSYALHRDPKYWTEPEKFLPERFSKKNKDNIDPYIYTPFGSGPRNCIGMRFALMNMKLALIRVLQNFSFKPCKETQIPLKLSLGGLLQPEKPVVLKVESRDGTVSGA
# Chain of Bile acid receptor (Homo sapiens) (Q96RI1 whole entry, looked up): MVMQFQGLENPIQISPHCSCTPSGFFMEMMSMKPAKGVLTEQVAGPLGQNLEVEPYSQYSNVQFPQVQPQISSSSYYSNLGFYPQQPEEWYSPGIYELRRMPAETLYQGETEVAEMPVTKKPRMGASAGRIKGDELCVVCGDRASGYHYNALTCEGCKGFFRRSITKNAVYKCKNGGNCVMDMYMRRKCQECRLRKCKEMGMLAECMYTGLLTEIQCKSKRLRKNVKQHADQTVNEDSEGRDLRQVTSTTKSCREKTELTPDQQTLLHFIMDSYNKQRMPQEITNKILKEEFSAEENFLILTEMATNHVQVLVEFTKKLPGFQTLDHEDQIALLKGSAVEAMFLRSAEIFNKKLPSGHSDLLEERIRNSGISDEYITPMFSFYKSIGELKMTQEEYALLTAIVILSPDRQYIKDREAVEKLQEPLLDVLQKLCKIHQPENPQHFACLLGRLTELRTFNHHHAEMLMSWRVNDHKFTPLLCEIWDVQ
# Chain of Retinoic acid receptor RXR-alpha (Homo sapiens) (P19793 whole entry, looked up): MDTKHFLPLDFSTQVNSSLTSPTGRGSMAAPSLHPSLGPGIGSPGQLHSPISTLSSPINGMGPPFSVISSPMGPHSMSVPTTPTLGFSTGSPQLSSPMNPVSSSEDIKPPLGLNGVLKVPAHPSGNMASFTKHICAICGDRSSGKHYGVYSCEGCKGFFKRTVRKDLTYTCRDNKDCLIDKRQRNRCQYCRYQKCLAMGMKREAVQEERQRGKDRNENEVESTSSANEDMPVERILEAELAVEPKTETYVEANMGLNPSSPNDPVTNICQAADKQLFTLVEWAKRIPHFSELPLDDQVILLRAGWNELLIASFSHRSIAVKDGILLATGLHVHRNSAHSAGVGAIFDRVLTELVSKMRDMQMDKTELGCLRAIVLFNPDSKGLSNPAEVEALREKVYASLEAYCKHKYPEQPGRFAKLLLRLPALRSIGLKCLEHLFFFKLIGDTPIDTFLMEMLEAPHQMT
# Chain of Peroxisome proliferator-activated receptor alpha (Homo sapiens) (Q07869 whole entry, looked up, the tested form may be a part): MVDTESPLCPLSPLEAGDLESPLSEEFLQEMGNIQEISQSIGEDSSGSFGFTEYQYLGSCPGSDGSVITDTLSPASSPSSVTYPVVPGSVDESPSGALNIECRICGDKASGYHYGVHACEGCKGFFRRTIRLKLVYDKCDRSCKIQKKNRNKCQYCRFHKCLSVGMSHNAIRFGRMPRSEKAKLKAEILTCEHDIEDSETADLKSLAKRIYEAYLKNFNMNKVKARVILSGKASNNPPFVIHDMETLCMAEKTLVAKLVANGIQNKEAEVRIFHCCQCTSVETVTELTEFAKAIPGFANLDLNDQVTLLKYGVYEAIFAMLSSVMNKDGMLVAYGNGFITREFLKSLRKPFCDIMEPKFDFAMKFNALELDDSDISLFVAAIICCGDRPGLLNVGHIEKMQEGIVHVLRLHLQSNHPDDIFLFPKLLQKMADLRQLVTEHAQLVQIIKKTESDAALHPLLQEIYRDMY
smiles,measurement,setting,value
CC1CC(O)[C@]2(O)[C@]13CC(=O)OC[C@@]2(C)[C@@](C)(O)C(=O)C3 (some centres undefined),Potency,[1],inactive
same,Potency,[2],inactive
same,"activity change, negative = inhibition",[3],1.46% (inactive)
same,max response,[3]; [16],13.4%
same,max response,[3]; [17],16.3%
same,Potency,[4],inactive
C#CCOS(=O)OC1CCCCC1Oc1ccc(C(C)(C)C)cc1 (centres undefined),Potency,[5],inactive
same,Potency,[1],inactive
same,"activity change, negative = inhibition",[3],5.08% (inactive)
same,max response,[3]; [16],0.489%
same,max response,[3]; [17],8.3%
same,activation,[6],6.98% (inactive)
same,max response,[7],24.4%
same,Potency,[8],7.08 µM (active)
same,Potency,[9],5.62 µM (active)
same,activation,[10],7.07% (inactive)
same,activation,[11],0.168% (inactive)
same,max response,[12],-1.77% (inactive)
same,outcome,[13],inactive
CC[C@H]1C2CC3[C@@H]4N(C)c5ccccc5[C@]45C[C@@H](C2[C@H]5O)N3[C@@H]1O (some centres undefined),Potency,[5],inactive
same,"activity change, negative = inhibition",[3],-0.775% (inactive)
same,max response,[3]; [16],15.3%
same,max response,[3]; [17],14.3%
same,outcome,[14],inactive
C[C@]12CCC3C(CC[C@H]4C[C@@H](O)CC[C@]34C)[C@@H]1CCC2=O (some centres undefined),Potency,[15],inactive
same,"activity change, negative = inhibition",[3],0.0615% (inactive)
same,max response,[3]; [16],-8.24%
same,max response,[3]; [17],-8.16%
same,outcome,[14],inactive
CCC12CCCN3CCC4(c5ccc(OC)c(O)c5N(C(C)=O)C4CC1)C32 (centres undefined),Potency,[5],15.8 µM (active)
same,Potency,[15],inactive
same,"activity change, negative = inhibition",[3],-0.564% (inactive)
same,max response,[3]; [16],14.6%
same,max response,[3]; [17],12.8%
same,outcome,[14],inactive
O=c1cccc2n1CC1CNCC2C1 (centres undefined),Potency,[1],inactive
same,Potency,[2],inactive
same,"activity change, negative = inhibition",[3],8.73% (inactive)
same,max response,[3]; [16],7.65%
same,max response,[3]; [17],18%
same,outcome,[14],inactive
O=c1ccc2cc(O[C@H]3OC(CO)C(O)C(O)C3O)c(O)cc2o1 (some centres undefined),Potency,[1],inactive
same,"activity change, negative = inhibition",[3],5.45% (inactive) and 5.34% (inactive)
same,max response,[3]; [16],5.76% and 15.4%
same,max response,[3]; [17],15.3% and 32.6%
same,Potency,[4],inactive
CCC(C)C(=O)O[C@@H]1C[C@@]2(C)C(c3ccoc3)OC(=O)CC23OC2(C)O[C@@]14[C@@]1(C)C(CC(=O)OC)C5(C)CC1(O)C(O)(C5OC(=O)C1(C)OC1C)C(OC(C)=O)[C@@]34O2 (some centres undefined),Potency,[5],1 µM (active)
same,Potency,[15],inactive
same,Potency,[1],inactive
same,"activity change, negative = inhibition",[3],5.34% (inactive)
same,max response,[3]; [16],-2.48%
same,max response,[3]; [17],2.6%
CC1=C2C3OC(=O)C(C)C3CC[C@@]2(C)C=CC1=O (some centres undefined),Potency,[1],inactive
same,Potency,[2],inactive
same,"activity change, negative = inhibition",[3],1.14% (inactive)
same,max response,[3]; [16],15.1%
same,max response,[3]; [17],16.8%
same,Potency,[4],inactive
CNC1C2CN3CCC(O2)C13 (centres undefined),Potency,[5],inactive
same,"activity change, negative = inhibition",[3],3.03% (inactive)
same,max response,[3]; [16],7.52%
same,max response,[3]; [17],11.5%
same,outcome,[14],inactive
CCN1C[C@@]2(COC)C3[C@@H](OC)C4[C@@H]1[C@@]3(C1C[C@@]3(O)[C@H](OC(=O)c5ccccc5)C1[C@]4(OC(C)=O)[C@@H](O)[C@@H]3OC)[C@@H](OC)C[C@H]2O (some centres undefined),Potency,[15],inactive
same,"activity change, negative = inhibition",[3],0.0984% (inactive)
same,max response,[3]; [16],-8.1%
same,max response,[3]; [17],-8.3%
same,outcome,[14],inactive
CC(C)(O)C1C2OC(=O)C1[C@]1(O)CC3O[C@@]34C(=O)OC2[C@@]14C (some centres undefined),Potency,[1],inactive
same,Potency,[2],inactive
same,"activity change, negative = inhibition",[3],4.81% (inactive)
same,max response,[3]; [16],5.32%
same,max response,[3]; [17],12.9%
same,Potency,[4],inactive
